In PubChem BioAssay AID1159580 (chemical genetic matrix, 2015):
In all, about 5,500 compounds went through this assay and about 2,000 (36%) were called active. About 18% were inconclusive and are not listed. No stated cut-off is given here; in the data, active means normalized growth mostly below about 0.91 (no sharp cut-off); inconclusive means no clear call, values can overlap the other calls; inactive means mostly above about 0.92. Some of the results follow.

Assay: chemical genetic growth profiling, strain panel (AID 1159580);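 further: tested at 20 µM; growth read once vehicle control cultures reached saturation at 30 °C; 1 = growth at the plate median or of vehicle wells; lower values mean less growth of the strain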
Settings: S. cerevisiae deletion strains, growth OD

Measured: normalized growth

CSC(=NNc1ccccc1)NC(=O)c1c(Cl)cccc1Cl
inactive: locus YAR019C, strain CDC15, active compounds read low 0.972 | locus YBL105C, strain PKC1, active compounds read low 0.967 | locus YBR135W, strain CKS1, active compounds read low 0.967 | locus YBR136W, strain MEC1, active compounds read low 0.972 | locus YBR160W, strain CDC28, active compounds read low 0.967 | locus YDL017W, strain CDC7, active compounds read low 0.981 | locus YDL028C, strain MPS1, active compounds read low 0.975 | locus YDL101C, strain DUN1, active compounds read low 0.974 | locus YDL108W, strain KIN28, active compounds read low 0.963 | locus YDL132W, strain cdc53, active compounds read low 0.98 | locus YDL214C, strain PRR2, active compounds read low 0.89 | locus YDR052C, strain DBF4, active compounds read low 0.975 | locus YDR054C, strain cdc34, active compounds read low 0.961 | locus YDR226W, strain ADK1, active compounds read low 0.969 | locus YDR477W, strain SNF1, active compounds read low 0.923 | locus YER123W, strain YCK3, active compounds read low 0.812 | locus YER133W, strain GLC7, active compounds read low 0.918 | locus YFL009W, strain cdc4, active compounds read low 0.972 | locus YFL029C, strain CAK1, active compounds read low 0.958 | locus YFR003C, strain YPI1, active compounds read low 0.971 | locus YFR019W, strain FAB1, active compounds read low 0.904 | locus YFR028C, strain CDC14, active compounds read low 0.967 | locus YGR040W, strain KSS1, active compounds read low 0.887 | locus YGR052W, strain FMP48, active compounds read low 0.951 | locus YGR092W, strain DBF2, active compounds read low 0.82 | locus YHR030C, strain SLT2, active compounds read low 0.909 | locus YHR079C, strain IRE1, active compounds read low 0.896 | locus YHR082C, strain KSP1, active compounds read low 0.938 | locus YHR205W, strain SCH9, active compounds read low 0.921 | locus YIL147C, strain SLN1, active compounds read low 0.975 | locus YJL095W, strain BCK1, active compounds read low 0.902 | locus YJL128C, strain PBS2, active compounds read low 0.945 | locus YJL157C, strain FAR1, active compounds read low 0.886 | locus YJR016C, strain ILV3, active compounds read low 0.966 | locus YJR066W, strain TOR1 (second series), active compounds read low 0.904 | locus YJR066W, strain TOR1, active compounds read low 0.968 | locus YKL048C, strain ELM1, active compounds read low 0.882 | locus YKL067W, strain YNK1, active compounds read low 0.892 | locus YKL101W, strain HSL1, active compounds read low 0.867 | locus YKL193C, strain SDS22, active compounds read low 0.969 | locus YKL203C, strain TOR2, active compounds read low 0.969 | locus YLR133W, strain CKI1, active compounds read low 0.872 | locus YLR403W, strain SFP1, active compounds read low 0.897 | locus YML070W, strain DAK1, active compounds read low 0.806 | locus YMR001C, strain CDC5, active compounds read low 0.965 | locus YMR205C, strain PFK2 (second series), active compounds read low 0.887 | locus YMR277W, strain FCP1, active compounds read low 0.975 | locus YNL006W, strain LST8, active compounds read low 0.97 | locus YNL020C, strain ARK1, active compounds read low 0.88 | locus YNL161W, strain CBK1, active compounds read low 0.979 | locus YNL183C, strain NPR1, active compounds read low 0.927 | locus YNL207W, strain RIO2, active compounds read low 0.97 | locus YNL222W, strain SSU72, active compounds read low 0.961 | locus YNL307C, strain MCK1 (second series), active compounds read low 0.817 | locus YOL078W, strain AVO1, active compounds read low 0.968 | locus YOL136C, strain PFK27, active compounds read low 0.842 | locus YOR061W, strain CKA2, active compounds read low 0.798 | locus YOR119C, strain RIO1, active compounds read low 0.961 | locus YOR231W, strain MKK1, active compounds read low 0.82 | locus YOR329C, strain SCD5, active compounds read low 0.976 | locus YPL031C, strain PHO85, active compounds read low 0.917 | locus YPL153C, strain RAD53, active compounds read low 0.91 | locus YPL204W, strain HRR25, active compounds read low 0.906 | locus YPL209C, strain IPL1, active compounds read low 0.972 | locus YPR025C, strain CCL1, active compounds read low 0.968 | locus YPR106W, strain ISR1, active compounds read low 0.955 | locus YPR111W, strain DBF20, active compounds read low 0.948 | strain NNK1, active compounds read low 0.964 | strain TSCII, active compounds read low 0.968
active: locus YLR113W, strain HOG1, active compounds read low 0.738 | locus YPL256C, strain CLN2, active compounds read low 0.814
